Sampled rows, rich in hits. Any-hit rate of the full collection: about 8.3%.
Giardia FBPA inh = inhibitors of Giardia lamblia fructose-1,6-bisphosphate aldolase; purified Giardia FBPA; A8B2U2; Potency, µM (top dose mostly 59.6 µM), inactives show at the top dose activity, negative = inhibition, hits mostly inhibitors; 290,000 compounds, 0.71% hits; further: potency means the concentration at half of the fitted maximal effect; nearly all actives have a fitted effect of over 55% in size
Target sequence (A8B2U2 whole entry, looked up): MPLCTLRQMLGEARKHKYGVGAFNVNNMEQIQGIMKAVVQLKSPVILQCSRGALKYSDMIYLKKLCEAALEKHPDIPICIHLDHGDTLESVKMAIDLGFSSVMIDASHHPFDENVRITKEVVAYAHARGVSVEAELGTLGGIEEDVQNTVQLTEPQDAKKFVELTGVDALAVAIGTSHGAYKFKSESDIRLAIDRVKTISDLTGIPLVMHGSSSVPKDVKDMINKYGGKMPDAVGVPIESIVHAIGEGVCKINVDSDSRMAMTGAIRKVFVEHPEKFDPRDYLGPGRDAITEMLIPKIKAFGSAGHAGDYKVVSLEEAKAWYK
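Giardia FBPA (40 nM reagent) was preincubated 10 min at RT with compound (up to 57.5 uM final), then substrate plus GAPDH/TPI/NAD/arsenate coupling system with diaphorase/resazurin was added; resorufin fluorescence (525/598 nm) was read after 20 min.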
MARV entry inh = blocks Marburg virus binding to or entry into cells | Marburg virus pseudotyped entry inhibition, cell reporter | Potency, µM (series often up to 37.8 µM), for the others: at the top dose activity change, negative = inhibition, most hits filed as inhibitors | 300,000 compounds, 1.8% hits; calls by dose curve; tested in HEK293 cells; further: potency means the concentration at half of the fitted maximal effect
FMDV inh = antivirals against foot and mouth disease virus | FMDV antiviral cell-based qHTS | 410,000 compounds, 1.2% hits | Potency, µM (top dose mostly 57.9 µM), for inactives: top-dose activity change, negative = inhibition, usual class: inhibitors; calls by dose curve; tested in HEK293T cells; further: read-out not given here; potency means the concentration at half of the fitted maximal effect; nearly all actives have a fitted effect of over 45% in size
HCMV inh = blocks human cytomegalovirus replication | HFF cells, HCMV-luciferase reporter, 72 h; active compounds read low | activity change, negative = inhibition, % at 57.5 µM | 410,000 compounds, 4.5% hits | AID 1259415; in the data active means activity change below about -60%; inconclusive means no clear call, values can overlap the other calls; inactive means above about -39%
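Two compound doses tested in HFFs infected with HCMV-luciferase, MOI 1 PFU/cell, 72 h at 37C. Lysate luminescence read with OneGlo; data normalized against buffer-only and 10uM Salinomycin inhibitor controls.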
HCV inh = inhibitors of hepatitis C virus infection | Huh7.5.1 HCVcc-Cre infection, luciferase reporter, 44 h | Potency, µM (top dose mostly 41.8 µM), for inactives: at the highest dose activity change, negative = inhibition, actives largely listed as inhibitors | 340,000 compounds, 3.4% hits | AID 651820; further: potency means the concentration at half of the fitted maximal effect
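Reporter virus HCVcc-Cre (~0.5 moi) infects cells exposed to compound; seeding density 1,000 cells/well with 4 h settling beforehand. Luminescence, 15 sec read, taken 44 h post-infection following a 15 min RT substrate incubation.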
LASV entry inh = Lassa virus entry inhibition; Potency, µM (doses to about 37.9 µM), inactives show at the highest dose activity change, negative = inhibition, usual class: inhibitors; 300,000 compounds, 1.2% hits; AID 540256; Lassa virus pseudotype entry inhibition, cell reporter; calls by dose curve; tested in HEK293 cells; further: potency means the concentration at half of the fitted maximal effect; nearly all actives have a fitted effect of over 50% in size
* = called active by the depositor; ? = inconclusive; · = no result shown; [ ] = another dose, or the depositor's remark. Unless noted, the call rests on the fitted dose curve; in most records, active means well fitted curve in the direction sought with a large enough effect; inconclusive means small, poorly fitted or top-dose-only effect, or another doubt; inactive means no such curve, though single readings can be large; an effect the other way counts as inactive or inconclusive. On the % scale 0 is the no-effect control and ±100 the full control effect.

SMILES	Giardia FBPA inh	MARV entry inh	FMDV inh	HCMV inh	HCV inh	LASV entry inh
CC(C)C(=O)N[C@@H]1CCCN1C(=O)C=Cc1ccccc1	·	-46.9%[14.2 µM]	·	·	·	-0.4%[14.3 µM]
CCOc1cc(S(=O)(=O)Nc2ccccc2CC)ccc1Cl	-0.3%	-26.4%	9.1%	-30.3	10µM*	-7.3%
CCOC(=O)c1c(C)[nH]c(C)c1S(=O)(=O)N(C)CC(=O)Nc1ccc(C)cc1C	·	·	-15.7%	-9.0	·	-15.9%[46.1 µM]
CCCCCOc1ccc(NC(=O)c2cc(SC)ccc2Cl)cc1	5.5%	-1.3%	-11.4%	-60.2*	?	8.0%
CCCCNCCCOc1cccc(Cl)c1Cl	-0.6%	14.6µM*	·	-21.7	-21.1%	-0.7%
O=C(Nc1ccc(-c2csc(Nc3cccc(C(F)(F)F)c3)n2)cc1)c1cc([N+](=O)[O-])cc(C(F)(F)F)c1	3.7%	·	?	-78.3*	?	·
C=CCOc1ccccc1CN1CCC(n2nccc2NC(=O)C2CCOC2)CC1 (centres undefined)	·	-13.0%	-9.1%	?	17.0%	9.3%
COc1ccc2oc(=O)cc(CN3CCN(C(=O)c4ccccc4Br)CC3)c2c1	·	2.2%[46.1 µM]	-18.9%	-25.8	·	10.2%[46.1 µM]
Cc1ccc(NC(=O)Nc2ccc3snnc3c2)cc1C	·	2.6%[46.1 µM]	11.1%	-28.5	·	-2.1%[46.1 µM]
CCOCCCNC(=O)c1ccc2c(c1)N=C(CC)c1cc(Br)ccc1S2	-11.5%	?	-20.0%	-88.5*	-29.1%	?
Cc1ccc(-c2cc(-c3ccc(C)cc3)[n+](-c3ccccc3)c(-c3ccc(C)cc3)c2)cc1	·	·	7.08µM*	·	25.1µM*	·
Cc1cc(C)n(Cc2ccc(C(=O)N/N=C/c3ccc(-c4ccc([N+](=O)[O-])cc4)o3)o2)n1	-9.7%	?	-23.9%	-64.2*	?	-12.5%
COC(=O)C1(C)NC(c2ccc(O)cc2)C2C(=O)N(c3ccc4c(c3)OCCO4)C(=O)C21 (centres undefined)	-2.7%	5.1%	-19.4%	-73.3*	9.0%	-3.3%
O=C(Nc1cnn(Cc2ccc(Cl)cc2Cl)c1)c1noc2c1CCc1ccccc1-2	·	?	3.5%	-17.7	·	10.9%[46.1 µM]
COc1ccc(NS(=O)(=O)c2cccc(C(=O)N/N=C/c3ccccc3OC)c2)cc1	·	-5.3%	5.8%	-13.1	16.6%	3.9%
COc1ccccc1N1CCN(C(=O)c2cc3c(C)nc4ccccc4c3o2)CC1	·	?	?	-61.4*	6.31µM*	11.2µM*
Clc1ccc(-c2noc(CSc3nnc(-c4ccncc4)n3-c3ccccc3)n2)cc1	3.1%	?	25.1µM*	-101.3*	3.98µM*	-28.4%
Cc1ccc(O)c(NC(=O)CSc2n[nH]c(-c3ccccc3)n2)c1	·	·	?	-82.9*	11.2µM*	·
O=C(O)c1ccc2c(c1)C(=O)N([C@]1(C(=O)O)C[C@H]1c1ccccc1)C2=O	3.4%	·	·	·	·	·
Cc1ccc(CNC(=O)c2cc3c(=O)n4cccc(C)c4nc3s2)cc1	·	7.9%[46.1 µM]	?	9.1	·	-26.6%[46.1 µM]
Cc1cc(C)c(C(=O)Nc2ccc3c(c2)OCCO3)c(C)c1	·	·	41.2%	67.1	·	·
O=C(NCC(c1ccco1)N1CCCCC1)c1ccc(COc2ccc(Cl)cc2)cc1 (centres undefined)	·	?	-23.3%	-32.6	?	10µM*
COC(=O)N1[C@H]2CC[C@@]3(C)CC(=O)C[C@]1(C)C3c1ccccc12	0.5%	-9.8%[14.2 µM]	·	·	·	·
Cc1ccc(NC(=O)CSc2nc3nccnc3c(=O)n2CCc2c[nH]c3ccccc23)c(C)c1	·	·	-9.8%	2.3	·	2.6%[46.1 µM]
CCCc1cc(C(=O)Nc2cc(C)ccc2O)no1	-2.7%	?	40.7%	-69.1*	?	?
SMILES	Giardia FBPA inh	MARV entry inh	FMDV inh	HCMV inh	HCV inh	LASV entry inh
C/C(=N\NC(N)=S)C1(C)CCCCC1	-16.4%	-31.4%	-3.5%	-61.1*	-4.4%	-37.3%
O=C(Nc1ccccc1N1CCOCC1)c1ccc(N2CCOCC2)c([N+](=O)[O-])c1	-8.9%	-3.4%[46.1 µM]	-7.3%	0.0	-29.2%	-20.7%[46.1 µM]
O=C(NC(=S)Nc1ccc(CN2CCOCC2)cc1)c1ccc([N+](=O)[O-])cc1	-20.0%	·	?	32.1	8.5%	·
Cc1nnc2n1N=CC=C(c1ccccc1)S2	-4.7%	?	?	-99.0*	?	?
COc1ccc(C(=O)COc2nc(C)cc(C)c2C#N)cc1	2.4%	?	-9.7%	-63.6*	?	-3.5%
Cc1ccc(NC(=O)Cn2c(=O)oc3cc(S(=O)(=O)N4CCC(C)CC4)ccc32)cc1C	7.1%	0.1%	-11.7%	-68.6*	?	·
O=S(=O)(c1ccc(Br)cc1)c1nnn2c1nc(NCc1ccc3c(c1)OCO3)c1sccc12	·	·	-15.5%	13.1	·	12.8%[46.1 µM]
CCN1CCN(c2cc(C)c3cc(NC(=O)c4ccncc4)ccc3n2)CC1	-2.6%	·	-17.9%	14.2	-10.7%	·
O=C(NCCc1ccccn1)c1cc(-c2ccc(Cl)c(Cl)c2Cl)nc2ccccc12	-2.9%	?	39.8µM*	?	?	?
CC(=O)NC1=NN(C(C)=O)C2(CCCCC2)S1	-0.9%	-3.6%	·	53.1	2.82µM*	3.2%
Cc1ccc(-c2cc(-c3ccccc3)cc(-c3ccccc3)[n+]2-c2ccccc2)cc1	·	·	7.08µM*	-99.0*	6.31µM*	·
Cn1nc(C(F)(F)F)cc1Oc1ncc(C(F)(F)F)cc1Cl	-3.0%	11.8%[14.2 µM]	-1.8%	-61.7*	-13.1%	7.4%
COc1ccc2nc(NC(=O)c3cc(C)oc3C)sc2c1	-4.2%	0.5%	28.6%	45.8	?	6.5%
COc1ccccc1C(=O)Nc1ccc2nc(SCCOc3ccccc3C)sc2c1	·	10.0%[46.1 µM]	?	-19.8	·	-18.6%[46.1 µM]
CCOC(=O)CN1C(=O)[C@@]2(CC(C)=CC[C@@H](COc3ccccc3)O2)c2c(Br)cccc21	·	-34.9%[14.2 µM]	·	·	·	·
Cc1ccc(CNS(=O)(=O)c2ccc3c(c2)n(C)c(=O)n3C)cc1	9.7%	?	-22.5%	-66.0*	?	?
COc1cc(C2c3cc4c(cc3C3OC(=O)C2C3CO)OCO4)cc(OC)c1OC (centres undefined)	·	·	-4.7%	-75.7*	·	·
O=C(COC(=O)c1cc([N+](=O)[O-])ccc1N1CCOCC1)Nc1ccc(Cl)cn1	·	?	-21.7%	-102.0*	?	-2.8%
COc1ccc(CC(=O)N2CCN(c3cccc(C)c3C)CC2)cc1	6.5%	·	-2.3%	10.1	-27.0%	·
CCOC(=O)c1nc(Nc2ccccc2)c2ccccc2n1	-0.8%	3.7%	?	-15.7	?	0.8%

High-throughput results as filed in PubChem.
